Assay outcomes: PubChem, Sanford-Burnham Center for Chemical Genomics
C8 TRAIL sens = viability loss with TRAIL in NB7+C8 cells, primary screen, TRAIL sensitizer project, cell-based, ATPlite luminescence; inhibition (viability loss, TRAIL sensitization), % at 10 µM; hit rate 1% among 360,000; AID 624354, 2012;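 active = compounds causing at least 50% loss of cell viability in the single-dose screen, relative to plate controls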
CF NFkB inh = inhibitors of PAF-induced NF-kB signaling, primary screen, cell-based, GFP fluorescence, uHTS. KKLEB NF-kB-GFP reporter, GFP fluorescence overnight. inhibition, % at 5 µM. hit rate 0.86% among 360,000. AID 588850, 2011;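 active = at least 50% inhibition at 5 µM, scaled per plate between neutral and stimulator controls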;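 also: PAF is a Pseudomonas aeruginosa culture filtrate used as stimulus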
Peg3 promoter = Peg3 promoter-driven luciferase inhibitors, primary screen, cell-based, HeLa, luciferase luminescence; HeLa PEG-Prom luciferase reporter, overnight; hit rate 1.7% among 360,000; inhibition, % at 20 µM;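 active = inhibition of at least 50% at 20 µM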
HIF-2a inh = HIF-2a reporter inhibitors, primary screen, luminescence, 786-0 RCC cells; hit rate 0.72% among 360,000; 786-0 RCC cells HIF-2a reporter, luciferase luminescence, overnight; inhibition, % at 18.8 µM;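 active = inhibition of the luminescence signal of 40% or more relative to plate controls, in a single-dose primary screen at 18.75 µM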
PPC-1+TRAIL kill = compounds killing PPC-1 cancer cells with TRAIL present, primary screen, TRAIL potentiator project, ATPLite luminescence, uHTS | PPC-1 cells + TRAIL, ATPLite viability luminescence | cell killing (% activity), % at 4 µM or 5 µM | hit rate 0.41% among 220,000;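 active = cell killing above 50% in the first pass at 4 µM, then a duplicate retest at 5 µM averaging 50% or more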
KKLEB tox = cytotoxicity in KKLEB CF airway cells, primary screen, cytotoxicity control for CF NF-kB inhibitor project, cell-based, uHTS, fluorescence assay plates; hit rate 0.36% among 360,000; KKLEB CF airway cells viability, ATPlite luminescence, overnight; active compounds read low; cells stimulated with P. aeruginosa culture filtrate; activity change (cytotoxicity), % at 5 µM; AID 602141, 2011;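 active = corrected activity change at or below -50% at 5 µM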
Mdm2 MdmX conf = retested Mdm2-MdmX interaction blockers, confirmation, cell-based, luminescence, single concentration, set 2; shares compounds with HIF-2a inh; SaOS-2 split-luciferase Mdm2/MdmX complementation; inhibition, % at 8 µM; hit rate 99% among 740;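 active = mean inhibition of the luminescence signal across two replicates at or above 26 percent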
Target sequence (O15151 whole entry, looked up): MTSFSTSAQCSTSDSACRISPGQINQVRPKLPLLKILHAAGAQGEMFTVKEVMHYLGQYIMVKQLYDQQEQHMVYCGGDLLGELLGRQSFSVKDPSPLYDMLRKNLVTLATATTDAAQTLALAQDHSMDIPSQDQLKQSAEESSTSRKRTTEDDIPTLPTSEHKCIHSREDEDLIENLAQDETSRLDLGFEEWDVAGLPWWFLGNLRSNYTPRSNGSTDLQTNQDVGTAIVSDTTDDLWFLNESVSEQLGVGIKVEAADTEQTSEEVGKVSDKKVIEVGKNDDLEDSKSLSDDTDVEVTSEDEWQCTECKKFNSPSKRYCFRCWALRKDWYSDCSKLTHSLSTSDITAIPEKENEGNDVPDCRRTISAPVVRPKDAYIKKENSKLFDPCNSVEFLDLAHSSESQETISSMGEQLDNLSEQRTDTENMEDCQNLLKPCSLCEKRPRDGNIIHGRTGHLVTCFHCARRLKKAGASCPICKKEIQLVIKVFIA
Target sequence (Q00987 whole entry, looked up): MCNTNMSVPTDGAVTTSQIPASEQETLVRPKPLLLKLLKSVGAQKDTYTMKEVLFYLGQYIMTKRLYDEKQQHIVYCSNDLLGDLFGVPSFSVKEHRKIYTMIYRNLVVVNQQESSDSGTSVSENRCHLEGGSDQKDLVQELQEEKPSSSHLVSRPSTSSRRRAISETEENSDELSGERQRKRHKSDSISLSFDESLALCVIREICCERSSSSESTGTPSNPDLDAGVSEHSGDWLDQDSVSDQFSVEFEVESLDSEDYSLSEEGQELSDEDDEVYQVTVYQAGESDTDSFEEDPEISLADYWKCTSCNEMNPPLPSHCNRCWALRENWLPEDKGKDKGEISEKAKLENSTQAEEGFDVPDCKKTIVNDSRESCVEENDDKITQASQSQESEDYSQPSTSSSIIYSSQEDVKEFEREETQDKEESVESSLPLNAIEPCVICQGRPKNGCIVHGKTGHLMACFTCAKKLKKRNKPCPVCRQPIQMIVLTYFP
HIF-2a conf = HIF-2a reporter inhibitor retest, confirmation, luminescence, 786-0 RCC cells; AID 651580, 2012; hit rate 56% among 1,800; shares compounds with HIF-2a inh; HIF-2a luciferase reporter luminescence, overnight; inhibition, % at 18.8 µM;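 active = mean inhibition across four replicates of at least 40 percent at the single tested concentration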
HIF-1a cs = HIF-1a luciferase reporter signal reduction – MiaPaCa-2 cells, single concentration, counter-screen for HIF-2a inhibitor project, confirmation | shares compounds with HIF-2a inh | inhibition, % at 18.8 µM | AID 651589, 2012 | hit rate 72% among 1,800 | MiaPaCa-2 HIF-1a luciferase reporter, desferoxamine, overnight;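 active = mean inhibition of the reporter signal across four replicates at the single tested dose of 50% or more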
Hits are given with their value; - = inactive; . = no result given. The list is not random: actives were taken first. Their share in the collection is about 3.1%.

SMILES	C8 TRAIL sens	CF NFkB inh	Peg3 promoter	HIF-2a inh	PPC-1+TRAIL kill	KKLEB tox	HIF-2a conf	HIF-1a cs	others
COCCNC(=O)C1(C)CCN(C(=O)c2ccc(C(F)(F)F)nc2C)C1 (configuration not stated)	-	-	-	-	.	-	.	.
Cc1ccc(C(=O)CC2(O)C(=O)N(C)c3ccccc32)s1 (configuration not stated)	-	-	-	-	-	-	.	.
O=C1CC(c2nc3ccccc3[nH]2)CN1c1ccccc1F (configuration not stated)	-	-	-	-	-	-	.	.
Cc1ccc(NC(=O)c2nc(S(=O)(=O)Cc3ccccc3)ncc2Cl)cc1	65	92	100	95	.	-100	98	96	Mdm2 MdmX conf=102
C=CCSC(=C(C#N)C#N)c1cc2c([nH]1)CCCC2	-	-	93.8	65.8	-	-	-	106.2
Cc1[nH]c(=O)c(C(=O)/C=C/c2ccccc2F)c2c1CCCC2	-	90.7	110.5	90.4	-	-	92.3	99.8	Mdm2 MdmX conf=103.2
C[C@@H]1CN([C@H](C)CO)C(=O)c2c(c3ccccc3n2C)-c2ccccc2CO[C@@H]1CN(C)S(=O)(=O)c1cccs1	-	-	-	-	.	-	.	.
COc1cccc2sc3cc(C#Cc4ccccn4)ccc3c(=O)c12	-	-	-	-	.	-	.	.
Cc1ccccc1CS(=O)(=O)c1ncc(Cl)c(C(=O)Nc2ccc(F)cc2)n1	92	89	108	93	.	-99	74	51	Mdm2 MdmX conf=103
CC1(c2nnnn2Cc2ccccc2)CCC(=O)N1Cc1cccc(C(F)(F)F)c1 (configuration not stated)	-	.	.	-	.	.	.	.
COC(=O)COc1ccc(S(=O)(=O)N2CCN(c3ccccc3)CC2)cc1	-	-	-	47.9	-	-	-	-
Cc1ccc(S(=O)(=O)N2C[C@]3(O)C[C@@H]4C(=O)N(c5ccccc5)C(=O)[C@@H]4C[C@]3(OC(=O)Nc3c(C)noc3C)C2)cc1	-	-	-	-	.	-	.	.
Cc1cc(C)c(NC(=O)CCN2C(=O)c3ccccc3S2(=O)=O)c(C)c1	-	-	-	-	.	-	.	.
O=C(NCc1cccnc1)/C(=C\c1ccc(-c2ccc(Br)cc2)o1)S(=O)(=O)c1ccccc1	-	86.1	106.7	92.7	-	-55.5	97.9	106.0	Mdm2 MdmX conf=103.2
COc1cc(OC)c2c(-c3ccccc3)cc(=O)oc2c1C(CCN1CCOCC1)c1ccc(N(C)C)cc1 (configuration not stated)	-	-	-	-	.	-	.	.
COc1ccc(C(=O)COC(=O)c2cc(S(=O)(=O)N3CCCCC3)ccc2N2CCOCC2)c(OC)c1	-	-	-	-	.	-	.	.
CCOc1cc(CNc2ccc3c(c2)OCCO3)cc(Br)c1OC	-	-	-	45	-	-	67	98
Clc1ccc2nc(COc3ccccc3)[nH]c2c1	-	-	-	-	.	-	.	.
Cc1ccc(C2(c3ccc(C)cc3)CC2C(=O)Nc2ccc([N+](=O)[O-])cc2O)cc1 (configuration not stated)	-	84	53	-	-	-85	.	.	Mdm2 MdmX conf=95
Cc1cc(=O)oc2cc(OCCCC[n+]3ccccc3)ccc12	-	-	-	-	-	-	.	.
O=C(NCc1ccco1)/C(=C/c1cccc(C(F)(F)F)c1)c1nc2ccccc2[nH]1	-	-	50	41	-	-	-	55
CCOC(=O)N1CCN(CC(O)COc2ccc3c(c2)CCC3)CC1 (configuration not stated)	-	-	-	-	.	-	.	.
O=C1/C(=C/c2cccc([N+](=O)[O-])c2)CCc2ccccc21	-	-	-	-	-	-	.	.
COc1cccc(NC(=O)COC(=O)c2ccc3c(c2)OCCO3)c1	-	-	-	-	.	-	.	.
Cc1ccc(C)c(N2C(=O)C3C4C=CC(CC4)C3C2=O)c1 (configuration not stated)	-	-	-	-	.	-	.	.
SMILES	C8 TRAIL sens	CF NFkB inh	Peg3 promoter	HIF-2a inh	PPC-1+TRAIL kill	KKLEB tox	HIF-2a conf	HIF-1a cs	others
NS(=O)(=O)c1cccc(NC(=O)c2cc(=O)c3ccccc3o2)c1	-	-	-	-	.	-	.	.
CC(C)C1C(c2ccccc2)N(C)C(c2ccccc2)CC1(O)c1ccccc1 (configuration not stated)	-	-	-	53.2	-	-	-	-
Cc1ccc(C(=O)/C=C/c2ccccc2[N+](=O)[O-])cc1	-	-	-	-	-	-	.	.
CCOC(=O)C(C)n1nc(/C=C/c2ccc(OC)cc2)ccc1=O (configuration not stated)	-	-	-	-	-	-	.	.
C/C(=N\OCC(=O)OCC(=O)NC(=O)c1ccccc1)c1ccc2c(c1)OCO2	-	-	-	-	.	-	.	.
COc1cccc(/C=N/Nc2cc(-n3nc(C)cc3-c3ccccc3)ncn2)c1O	-	-	52.5	-	-	-	.	.	Mdm2 MdmX conf=90.7
Cc1cc(C)nc(SC2=CS(=O)(=O)c3ccccc32)n1	-	-	-	-	-	-	.	.
COCCCNC(=O)c1ccc(-n2nc(C(F)(F)F)cc2-c2cccs2)cc1	-	-	-	49	-	-	-	-
CC1(C)CC(=Cc2ccccc2[N+](=O)[O-])C(=O)c2ccccc21	-	-	-	-	.	-	.	.
CCOC(=O)CC(S(=O)(=O)c1ccccc1)S(=O)(=O)c1ccccc1	-	87.4	100.4	75.6	.	-90.4	-	-
COCCn1c(SCC(=O)Nc2ccccc2OC)nc2c([nH]c3ccccc32)c1=O	-	-	-	-	.	-	.	.
Cc1sc2ncnc(Nc3ccc(N4CCOCC4)cc3)c2c1-c1ccccc1	-	-	-	45.4	-	-	-	79.1
Cc1ccccc1C(=O)N/N=C/c1ccc([N+](=O)[O-])s1	-	-	50.4	76.3	-	-	89.7	94.6
CCOC(=O)c1ccc(OCC(=O)c2ccc(O)cc2O)cc1	-	-	-	-	-	-	.	.
COCCN(C(=O)COC(=O)C12CC3CC(CC(C3)C1)C2)c1c(N)n(Cc2ccccc2)c(=O)[nH]c1=O	-	-	-	-	.	-	.	.
COc1cc(/C=C/C(=O)c2ccc(C)c([N+](=O)[O-])c2)cc(OC)c1O	-	-	63	47	-	-	-	-
